# DAX1 inh-1: NR0B1 (DAX1) inhibition; P51843; HEK293 Gal4-DAX1 luciferase reporter, luminescence; inhibition, % at 6.75 µM; 0.99% of 340,000 active;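 active = inhibition above the mean over all tested compounds plus 3 SD, cut at about 4.2% in these data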;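 note: 0% = DAX1-transfected cells with DMSO and 100% = empty-vector control cells with DMSO; inhibition shows as a rise in luminescence from relieved DAX1 repression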
# hcDAF-12 act: H. contortus DAF-12 activation, primary screen. HEK293 hcDAF-12 lit1-tk-luc reporter, luminescence; 0% DMSO, 100% Δ7-dafachronic acid. activation, % at 6.8 µM. 1.4% of 370,000 active. AID 652067;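 active = activation above the mean of all tested compounds plus 3 SD, cut at about 5.5% in these data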;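 note: 100% = response to 3 µM Δ7-dafachronic acid high control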
# hgDAF-12 ag: hgDAF-12 agonism, primary luciferase screen; HEK293 GAL4-hgDAF12 UAS-luciferase reporter, agonist luminescence; normalized to butyrate control; activation, % at 6.8 µM; 1.8% of 370,000 active;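 active = activation above a cutoff set at the mean of all screened compounds plus 3 SD, cut at about 10% in these data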;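 note: 0% = DMSO wells and 100% = sodium butyrate wells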
# AHR act: activates the human aryl hydrocarbon receptor; activation, % at 5 µM; AID 2796; 2.5% of 320,000 active; AHR-responsive luciferase reporter cells, luminescence; in the data active = activation above about 47%;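 note: 0% = vehicle wells and 100% = reference agonist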
# Target sequence (P35869 whole entry, looked up): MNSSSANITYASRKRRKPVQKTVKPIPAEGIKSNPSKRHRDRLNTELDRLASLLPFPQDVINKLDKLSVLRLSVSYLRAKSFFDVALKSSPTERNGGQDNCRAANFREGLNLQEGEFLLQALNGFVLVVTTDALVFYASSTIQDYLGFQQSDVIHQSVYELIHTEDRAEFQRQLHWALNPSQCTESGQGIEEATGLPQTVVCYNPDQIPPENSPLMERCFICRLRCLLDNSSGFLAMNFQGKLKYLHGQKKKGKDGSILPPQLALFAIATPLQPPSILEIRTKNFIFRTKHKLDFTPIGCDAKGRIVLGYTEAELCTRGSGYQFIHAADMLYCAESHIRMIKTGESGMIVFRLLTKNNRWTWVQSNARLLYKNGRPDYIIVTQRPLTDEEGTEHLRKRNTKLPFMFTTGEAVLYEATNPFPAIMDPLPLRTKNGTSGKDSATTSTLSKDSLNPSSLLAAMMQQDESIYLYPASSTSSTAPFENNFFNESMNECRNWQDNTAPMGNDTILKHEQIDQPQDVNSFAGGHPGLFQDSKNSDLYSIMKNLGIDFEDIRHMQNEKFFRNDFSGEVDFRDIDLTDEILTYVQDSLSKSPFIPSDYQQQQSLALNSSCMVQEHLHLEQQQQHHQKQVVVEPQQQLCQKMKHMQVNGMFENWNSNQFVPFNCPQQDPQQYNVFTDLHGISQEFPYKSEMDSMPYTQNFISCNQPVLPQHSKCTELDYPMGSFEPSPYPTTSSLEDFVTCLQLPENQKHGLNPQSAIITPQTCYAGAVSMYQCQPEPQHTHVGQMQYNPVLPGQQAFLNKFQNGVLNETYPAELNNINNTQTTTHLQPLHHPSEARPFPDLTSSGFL
# DAX1 inh-2: inhibitors of DAX1 repression of SF-1 activated StAR promoter; AID 652010; inhibition, % at 6.8 µM; HEK293T StAR-luciferase reporter, SF-1/DAX-1 repression relief; 1.1% of 370,000 active;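 active = inhibition above the mean over all tested compounds plus 3 SD, cut at about 3.6% in these data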;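 note: 0% = DAX-1 cells with DMSO and 100% = cells lacking DAX-1 with DMSO; higher inhibition means more luminescence from relief of DAX-1 repression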
# ssDAF-12 act: activators of S. stercoralis DAF-12 nuclear receptor; HEK293 ssDAF-12/GRIP1 lit1-tk-luc reporter, luminescence; % of 3 µM dafachronic acid response; activation, % at 6.8 µM; 1% of 370,000 active; AID 652126;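 active = activation above the mean over all tested compounds plus 3 SD, cut at about 0.9% in these data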;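 note: 0% = DMSO-only wells and 100% = 3 µM delta7-dafachronic acid wells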
# * = called active by the depositor; . = no result given. This is a sample that favours compounds with a hit; in the whole collection about 5.7% have one here.
SMILES,DAX1 inh-1,hcDAF-12 act,hgDAF-12 ag,AHR act,DAX1 inh-2,ssDAF-12 act
O=C(NNC(=O)c1cc2cc3ccccc3nc2s1)c1cccc(C(F)(F)F)c1,0,-1,1,48*,1,-2
Cc1cc(NC(=O)CSc2nnc(C3CC3)n2-c2ccccc2)no1,-2,-1,-2,48*,0,-2
Oc1ccccc1C=NN=Cc1c(O)ccc2ccccc12,4,0,3,.,0,0
COCCN(Cc1ccccc1)C(=O)c1cccc(S(=O)(=O)N2CCN(Cc3ccccc3)CC2)c1,1,-3,-1,.,-2,-1
O=C(NCc1ccccn1)c1ccc(Cl)c(S(=O)(=O)N2CCCCC2)c1,0,-3,-5,4,0,0
O=C(N/N=C/C=C/c1ccccc1)c1ccncc1,2,1,3,8,1,-1
O=[N+]([O-])c1ccc(Nc2nc(N/N=C\c3ccc4c(c3)OCO4)nc(N3CCCCC3)n2)cc1,2,-1,4,71*,-1,-1
Cc1ccccc1NC(=O)CCN1CCc2ccccc2C1,0,0,1,10,0,-1
O=C(Nc1ccc(F)cc1)c1cccc2c1C(=O)N(CC1CCCO1)C2 (configuration not stated),4.2*,-4,1,11,2,-1
COC(=O)[C@]12C[C@H](CC(=O)NCc3cccs3)C(=O)N(Cc3ccc4c(c3)OCO4)C1=C[C@H](C(C)(C)C)O[C@@H]2C,.,-1,-2,.,-1,0
Fc1ccc(NC(=S)Nc2cccnc2)cc1Cl,0,0,2,19,0,-1
COc1ccccc1NC(=O)CSc1nnc2ccc(-c3cccnc3)nn12,2,5,4,58*,1,1
C/C(=N/NC(=O)c1ccc(Cl)s1)c1ccc(NC(=O)COc2ccc(Cl)cc2)cc1,1,-1,-3,55*,0,-1
Cn1cc(CC(=O)NCc2ccc(F)cc2)c2ccccc21,-1,-2,-1,7,1,-1
COc1ccc(OC)c(/C=N/NC(=O)c2cc3c(OC)cc(OC)cc3[nH]2)c1,1,0,1,56*,-1,-1
O=C(NCc1ccco1)C1CCN(S(=O)(=O)c2cccc3cccnc23)CC1,2,1,1,0,0,-2
CC1CC(C)CN(C(=O)c2cn(C)c3ccc(S(=O)(=O)N(C)C)cc3c2=O)C1 (configuration not stated),4.5*,0,-1,2,-1,0
COc1ccc(-c2nnc(-c3ccccc3)o2)cc1OC,2,1,10*,9,2,0
CCc1nc(Nc2ccccc2)c2oc3ccccc3c2n1,-1,-1,-1,22,-1,-2
COC(=O)c1ccc(OCc2nn[nH]n2)cc1,-1,0,1,-2,-1,0
CCn1c2ccccc2c2cc(NS(=O)(=O)c3ccccc3C)ccc21,0,-1,0,73*,-2,-2
COc1ccc(N(CC(=O)N/N=C(\C)c2ccc(C)cc2)S(=O)(=O)c2ccccc2)cc1,1,-1,2,0,0,-1
Cc1sc2c(c1C)CN(C1CC(C)(C)NC(C)(C)C1)CN2C(=O)c1ccco1,.,.,.,8,.,.
O=C(N/N=C/c1cccc([N+](=O)[O-])c1)c1cc(-c2ccc3c(c2)OCO3)n[nH]1,-1,2,1,20,1,0
CC(=O)Nc1ccc(S(=O)(=O)NCC(=O)Nc2ccc3c(c2)OCO3)cc1,-2,-1,-1,2,0,2.1*
SMILES,DAX1 inh-1,hcDAF-12 act,hgDAF-12 ag,AHR act,DAX1 inh-2,ssDAF-12 act
COCCN(C(=O)C1CCCO1)c1c(N)n(CC(C)C)c(=O)[nH]c1=O (configuration not stated),0,1,0,0,-1,-1
Fc1ccc(/C=N/Nc2nn[nH]n2)cc1,7.1*,-1,-3,2,0,-1
CC(C)(C)c1ccc(S(=O)(=O)Nc2ccc(C(O)(C(F)(F)F)C(F)(F)F)cc2)cc1,.,-1,-1,.,3,-1
COc1ccc(-c2cc(=O)oc3c(C)c(OCc4nn[nH]n4)ccc23)cc1,7.3*,-1,-2,1,1,-1
O=C(CSc1ccc(-c2ccccn2)nn1)c1ccccc1,4.6*,2,9,4,0,-1
CCn1c(SCC(=O)N2CCCCC2)nc2c([nH]c3ccccc32)c1=O,2,2,4,.,1,0
CCOn1c(=O)c(-c2cc3ccccc3o2)[n+]([O-])c2ccccc21,1,.,.,34,.,.
Cc1nc(Cl)sc1C(=O)Nc1ccc(C(C)(C)C)cc1,5.2*,1,5,16,-1,0
Cc1ccc(CCNC(=O)C2CCC(=O)N(Cc3ccccc3F)C2)o1 (configuration not stated),0,4,10,7,4.1*,0
Cc1cccc(C(=O)NNC(=O)c2cccc(C)c2)c1,0,0,1,2,0,-1
COc1cccc(C2=NNC(=NCc3ccccc3)SC2)c1,0,1,13*,1,2,-1
C[C@]12C(=O)N(c3ccc(Br)cc3)C(=O)N1[C@H]1c3ccccc3OC[C@@H]1[C@H]2c1ccccc1,0,5.8*,2,0,-1,-1
Cc1cccc(C)c1NC(=O)CN1CCCC1,4.5*,-1,-3,.,0,-1
CC(=O)c1ccc(NC(=O)[C@@]2(CC(=O)O)CC(/C=C/c3ccccc3)=NO2)cc1,0,0,-1,.,0,-1
Cc1c(-c2cccs2)[n+](=O)c2c(n1[O-])CCCCC2,4,-2,1,1,0,0
CCOc1ccc(OCC)c(NC(=O)CN(c2ccc(C)cc2)S(=O)(=O)c2c(C)noc2C)c1,-1,-2,0,62*,0,-1
O=C(COC(=O)C1COc2ccccc2O1)Nc1cccc(F)c1 (configuration not stated),0,1,1,0,1,-1
Cc1nn(CC(=O)Nc2ccc(C(=O)N3CCCCC3)cc2)c(=O)c2ccccc12,1,-3,-3,1,-1,-1
COC(=O)C1=C(C)N(Cc2ccccc2C(F)(F)F)C(=NCc2ccc(OC)cc2)NC1c1ccc(F)cc1 (configuration not stated),.,-2,4,.,-1,-1
N#Cc1ccc(C(=O)CSc2n[nH]c(=O)n2-c2cccnc2)cc1,.,-1,2,9,0,-1
COC(=O)c1sccc1NC(=O)/C=C\c1ccc(Cl)cc1Cl,2,-2,4,.,0,-1
S=C(Nc1ccc(Br)cc1Cl)N1CCCC1,1,2,7,9,4.1*,0
CCN1CCCC1CNC(=O)c1cc(COc2ccc(C)c(C)c2)on1 (configuration not stated),1,3,4,2,2,-1
Cc1cc(C)nc(NS(=O)(=O)c2ccc(NC(=O)c3ccc(O)cc3O)cc2)n1,1,5.7*,0,.,0,0
